In ChEMBL document CHEMBL4513216, “Probing the Open Global Health Chemical Diversity Library for Multistage-Active Starting Points for Next-Generation Antimalarials” (ACS Infect Dis, 2020) one finds INHIBITION data, which are given here for 71 molecules.

Each structure is given as a SMILES string. Out of some 69,000 compounds screened, about 8,600 (12%) showed an effect of 50% or more. For the sample, strong results were picked, then their nearest neighbours and some compounds at random.

The subject of the assay is Plasmodium berghei. The assay can be described thus: Screen against P. berghei liver stage (PbLuc), transformed with Luciferase, at 10uM. Type of assay: functional, HepG2. Conditions: tested at 10 uM.
For the molecule `CCc1nc(C2CCCN2Cc2nc3ccccc3o2)no1` (stereo unspecified), the INHIBITION came to 20.2%.
On to `CN1CCOC(CNC(=O)C2(c3ccccc3)CCC2)C1` (stereo unspecified), for which the INHIBITION is 57.4%.
To `Cc1cc(C(=O)N2CCc3nc(C4CCCN4)ncc3C2)cs1` (stereo unspecified) belongs -16.5%; to `CS(=O)(=O)CC(=O)NCC1OCCc2cn(CC3CC3)nc21` (stereo unspecified), 54.7%; to `O=C(c1ccc(COc2ccccc2Cl)o1)N1N=CCC1(O)C(F)(F)F` (stereo unspecified), 4.66%.
The figure for `O=C1OCCN1CC(=O)N1C[C@@H]2CC[C@H]1CN(C(=O)c1ccccc1)C2` is -12.6%; for `Cc1cn(-c2ccccc2)nc1NS(=O)(=O)c1cccc(C(=O)O)c1` it is 40.9%; for `C=C(C)COc1cccc(CNC(COC)c2ccnn2C)c1` (stereo unspecified) it is 37.6%.
The figure for `CC(C)N1CCCCC1CCn1cnc2cc(C(F)(F)F)ccc2c1=O` (stereo unspecified) is 47.9%; for `CC(=O)Nc1ccc(CNc2cccc(CS(C)(=O)=O)c2)cc1` it is 34.6%.
With `COc1ccc(NC(=O)C2OC(c3cccs3)=NN2C(C)=O)cc1` (stereo unspecified), the INHIBITION came to 28.3%.
To `Cc1ncccc1Oc1ncnc(N2CCC(O)(CO)CC2)c1C` belongs -6.03%; to `CN(Cc1ccc2c(c1)OCO2)Cc1nc(Cc2ccccc2)no1`, 9.56%; to `Cc1cnc(N2C(=O)CSC2c2ccc(N(C)C)cc2)s1` (stereo unspecified), 39.9%.
To `O=C1CCCCN1CCc1nc(-c2cccnn2)no1` belongs 52.9%; to `N#Cc1ccc(F)c(CN2CCc3sccc3C2)c1`, 41.6%; to `O=C(C[S+]([O-])Cc1ccccc1F)N1CCc2sccc2C1` (stereo unspecified), -13.9%.
To `CN1CCN(Cc2nnc(C3CCN(CC4CC4)CC3)n2C)CC1` belongs -17%.
`Cn1cc(C(=O)N2CCCC2c2[nH]ncc2C(N)=O)cn1` (stereo unspecified): the INHIBITION is recorded as 7.52%.
The figure for `CC(C)(C)C(=O)N1CCC(c2noc(C3CCC(=O)N3)n2)CC1` (stereo unspecified) is -17.9%.
The figure for `O=C(CCn1cncn1)NCC(c1ccco1)N1CCCC1` (stereo unspecified) is -49.5%.
Turning to `Cn1cnc2c1C(COCC1CCOCC1)CN(Cc1ccccn1)C2` (stereo unspecified), the INHIBITION is reported as 36.9%.
The figure for `O=C(Cc1ccccc1)N1CCCC2(COCCN(CC3CC3)C2)C1` (stereo unspecified) is 19.5%; for `Cn1cc(CN2CCC3(CC(=O)N(c4ccc5c(c4)OCO5)C3)C2)cn1` (stereo unspecified) it is 27.3%; for `Cn1c(C2CC2)nc2c1CCN(Cc1nc(Cc3ccccc3)no1)C2` it is 34.7%.
To `O=C(Cc1ccc(F)c(Br)c1)NC1CCN(CC(F)F)CC1` belongs -60.4%; to `CN(CC(=O)N1CCCC1c1cnn(C)c1)Cc1ccccc1` (stereo unspecified), -25.8%; to `CCc1ncncc1C(=O)N1CCCN(Cc2ccc(C#N)cc2)CC1`, 19.6%.
To `COc1ccc(OCCc2cc(C3CCN(CC(C)C)C3)n[nH]2)cc1` (stereo unspecified) belongs 15.15%; to `CCNC(=O)[C@@H]1C[C@H](N)CN1Cc1ccc(Sc2ccc(C)cc2)o1`, 67.5%.
Turning to `CN1C2(CCN(Cc3ccc(F)cc3)C2)c2ccccc2S1(=O)=O` (stereo unspecified), the INHIBITION is 16.9%.
To `CC(=O)N1[C@@H](C(=O)NCC2CC2)C[C@@H]2CN(Cc3nccs3)C[C@@H]21` belongs 39.5%.
To `Cn1cccc1C(=O)N1CC[C@H]2[C@H]1CCN2CC1CC1` belongs 55.6%.
To `CSc1cc2c(cc1NC(=O)NCC(=O)N(C)C)OCCO2` belongs 35.9%; to `CN(C(=O)c1cc(F)ccc1F)[C@@H]1CC[C@@H](O)[C@@H]1O`, 2.55%; to `COCC(=O)Nc1nccn1Cc1ccc(Br)cc1`, 84.2%.
As for `CC(C)Cc1cc(NC(=O)c2n[nH]c3ccccc23)n(C)n1`, the INHIBITION was determined as 56.6%.
In the case of `Cc1ccc(-c2cc(N)c(=O)n(C(C)C(N)=O)n2)o1` (stereo unspecified), the INHIBITION was found to be -6.88%.
The figure for `CCc1ccc(NS(=O)(=O)C=c2[nH]c(=O)n3cccc3c2=O)cc1` is -101%.
The figure for `CCOc1cc(CNC(=O)CNC(=O)CC2CCCCC2)ccn1` is 6.23%; for `CN(C)C(=O)N1C[C@@H]2CCCO[C@@H]2[C@H](N(C)Cc2ccco2)C1` it is 41.8%.
The figure for `CCn1cc(CN(C)S(=O)(=O)N2CCCC2c2ccco2)cn1` (stereo unspecified) is 32%.
Consider `CN(C)C[C@@H]1CN(C(=O)c2cc(-c3ccccc3)n[nH]2)C[C@@H]1CO`, for which the INHIBITION was determined as 43.9%.
For the molecule `CN1CCC(N(C)CCC(=O)N2CCN(Cc3cccc(F)c3)CC2)C1` (stereo unspecified), the INHIBITION is on record as -0.991%.
On to `CCn1ccnc1CN1CCN(c2cc(C)nc(C3CCCN3)c2)CC1` (stereo unspecified), for which the INHIBITION is recorded as 11.02%.
The figure for `Cc1cc(C)n(CC2CCCN2CCc2ccccn2)n1` (stereo unspecified) is 44.4%; for `COCC(=O)NC(C)Cc1cccc(Br)c1` (stereo unspecified) it is 14.7%.
To `CCC(=O)N1CCc2nc3cc(OC)c(OC)cc3c(=O)n2CC1` belongs 59.1%; to `CNC(=O)N1CCC2(CC1)CN(C)Cc1cc(F)ccc12`, 39.3%.
To `CC(C)N1[C@H](CN2CCCC2)C[C@@H]2CN(Cc3ccoc3)CC[C@@H]21` belongs -75.9%; to `O=C(c1ccc(Br)o1)N1CCCC(n2cncn2)C1` (stereo unspecified), 11.8%.
For the molecule `CCN(C)C[C@@H]1CN(S(=O)(=O)c2cccc(Cl)c2)C[C@@H]1CO`, the INHIBITION is reported as 57.6%.
The figure for `COc1ccc(-c2nccn2CCN2CCCCC2)c(OC)c1OC` is 55%; for `N#CCSCCCN1CCCC(C(=O)N2CCCCCC2)C1` (stereo unspecified) it is 35.5%.
The figure for `Cc1cnn(CC2CCCCN2C(=O)c2nccnc2N)c1` (stereo unspecified) is -19.9%; for `CNC(=O)[C@H]1C[C@@H]2CN(C(=O)c3ccc(C)nc3)C[C@@H]2N1C(C)C` it is 11.3%.
The figure for `Cc1cc(N)n(-c2ccc3nnc(C)n3n2)n1` is 37.5%; for `CCN1Cc2c(C(=O)NC(C)C(C)C)ncn2-c2ccccc2S1(=O)=O` (stereo unspecified) it is 29.9%; for `CNC(=O)CCS(=O)(=O)Cc1cc(Cl)c2c(c1)OCCO2` it is 15.3%.
For `OC(c1ccccn1)C1CCN(Cc2cc3n(n2)CCNC3)CC1` (stereo unspecified), the INHIBITION is on record as 61.5%.
To `Cn1cc(CN2CCCC3(CCN(Cc4cccnc4)C3=O)C2)cn1` (stereo unspecified) belongs 43.2%.
`CNc1nc(C2CCCN2C(C)=O)nc2c1CCN(CC1CC1)C2` (stereo unspecified): the INHIBITION is on record as -2.42%.
The figure for `CN(Cc1cnn(C)c1)C1CCN(c2cccc(-c3cscn3)c2)CC1` is 45.6%.
To `Cc1noc(C)c1CN(C)C(=O)NC(C)Cc1ccco1` (stereo unspecified) belongs 53.3%; to `COc1ccc(OC)c(CNc2c(O)c(=O)c2=O)c1`, 47.4%; to `NC(=O)c1cc2c(nc1N1C[C@H]3OC(=O)N(C4CCCC4)[C@H]3C1)CCC2`, 5.05%.
To `CC(=O)N1CCC12CCN(Cc1ccco1)CC2` belongs 9.97%.
Consider `Nc1cc(N2CCC(c3cc(Cc4ccccc4)n[nH]3)CC2)ccn1`, for which the INHIBITION was 75.4%.
With `CNC(=O)NC(=O)CN1CCC(c2c[nH]c3ccc(OC)cc23)CC1`, the INHIBITION is 15.1%.
To `Cc1ccc(CN2CCC[C@]3(C(=O)O)CN(CC4CC4)C[C@@H]3C2)s1` belongs -27.6%.
To `Cc1cc(C)n(CNc2nonc2C(N)=O)n1` belongs 44.1%.
